{
  "source": "PubChem BioAssay (NCATS)",
  "note": "Inconclusive results are not listed. Values without a mark were called inactive. The source made the active and inactive calls. Calls come from the whole dose curve; as a rule, active = well fitted inhibition curve with a large enough effect; inconclusive = small, poorly fitted or top-dose-only effect; inactive = flat fitted curve, though single readings scatter. % is set by controls: 0 for no effect and ±100 for the full control effect; potency is the fitted concentration of half-maximal effect.",
  "data": [
    {"assay": "P-glycoprotein substrates identified in KB-8-5-11 adenocarcinoma cell line, qHTS therapeutic library screen (AID 1346987); note: nearly all actives have a fitted effect of over 65% in size", "details": "KB-8-5-11 (P-gp overexpressing) viability, CellTiter-Glo, 72 h; series mostly up to 44.5 µM; activity change, negative = cytotoxicity: at the top concentration", "procedure,_shortened": "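Human cervical adenocarcinoma KB-8-5-11 cells, selected in colchicine to over-express P-gp and assayed without it, were exposed for 72 h to titrated compounds. An ATP-based luminescent viability signal gave AC50.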", "units": {"activity change, negative = cytotoxicity": "%"}, "values": [
      {"smiles": "O=C(CO)N1CCC(c2[nH]nc(-c3ccc(Cl)cc3)c2-c2ccncn2)CC1", "Potency": "inactive"},
      {"smiles": "CC(=O)NCCC(=O)N[C@@H](CCC(N)=O)C(=O)N[C@@H](CO)C(=O)N[C@@H](CCC(N)=O)C(=O)N[C@@H](CCC(N)=O)C(=O)N[C@H](C(=O)N[C@@H](Cc1ccccc1)C(=O)N[C@]1(C)CCCCCCC=CCCC[C@@](C)(C(=O)N[C@@H](CCC(N)=O)C(=O)N[C@@H](CC(N)=O)C(N)=O)NC(=O)[C@H](CC(C)C)NC(=O)[C@H](CC(C)C)NC(=O)[C@@H](CCCNC(=N)N)NC(=O)[C@H](Cc2c[nH]c3ccccc23)NC(=O)[C@H](CC(C)C)NC(=O)[C@H](CC(N)=O)NC1=O)[C@H](C)O", "activity change, negative = cytotoxicity": -17.7},
      {"smiles": "CS(=O)(=O)c1ccc(C2=C(c3ccccc3)C(=O)OC2)cc1", "Potency": "inactive"},
      {"smiles": "O=C(NC[C@H](O)CO)c1ccncc1Nc1ccc(I)cc1F", "activity change, negative = cytotoxicity": 5.41},
      {"smiles": "CN(C)CCOc1cc(-c2cn[nH]c2)ccc1NC(=O)C1COc2ccccc2O1", "note": "(stereo unspecified)", "activity change, negative = cytotoxicity": -15.8},
      {"smiles": "C[C@H](c1ccc(F)cc1CCCC(=O)O)N(c1cc(F)ccc1F)S(=O)(=O)c1ccc(Cl)cc1", "Potency": "inactive"},
      {"smiles": "C[C@@H]1C[C@H]2[C@@H]3CCC4=CC(=O)C=C[C@]4(C)[C@@]3(F)[C@@H](O)C[C@]2(C)[C@@]1(O)C(=O)CO", "outcome": "inactive"},
      {"smiles": "CNC(=O)c1cc(COc2nnc(Nc3ccc(Cl)cc3)c3ccoc23)ccn1", "activity change, negative = cytotoxicity": -4.98},
      {"smiles": "Cc1ccccc1C(=O)c1ccc(Nc2ccc(Br)cc2N)cc1Cl", "Potency": "20.6 µM (active)"},
      {"smiles": "COc1ccc2ccc(=O)oc2c1CC=C(C)C", "activity change, negative = cytotoxicity": 1.27},
      {"smiles": "CCC(=C(CC)c1ccc(O)cc1)c1ccc(O)cc1", "activity change, negative = cytotoxicity": 1.73}
    ]}
  ]
}
